hgDAF12 agonist – activates the H. glycines DAF-12 receptor ligand-binding domain | HEK293 GAL4-hgDAF12 UAS-luciferase reporter, agonist luminescence; normalized to butyrate control | activation, % at 6.8 µM | 1.8% of 370,000 active | AID 687014;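 active = activation above a cutoff set at the mean of all screened compounds plus 3 SD, cut at about 10% in these data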
ssDAF12 agonist – activates DAF-12 receptor from parasite S. stercoralis. activation, % at 6.8 µM. HEK293 ssDAF-12/GRIP1 lit1-tk-luc reporter, luminescence; % of 3 µM dafachronic acid response. 1% of 370,000 active;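 active = activation above the mean over all tested compounds plus 3 SD, cut at about 0.9% in these data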
SMARCA2 activ – increases SMARCA2 function in MMTV reporter cells | MG213 cells, MMTV-luciferase reporter, dexamethasone, overnight | activation, % at 9.1 µM | 1% of 370,000 active; in the data active = activation above about 7.8%
DAX1 inh-1 – NR0B1 (DAX1) inhibition | P51843 | HEK293 Gal4-DAX1 luciferase reporter, luminescence | inhibition, % at 6.75 µM | 0.99% of 340,000 active;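 active = inhibition above the mean over all tested compounds plus 3 SD, cut at about 4.2% in these data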;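 note: inhibition shows as a rise in luminescence from relieved DAX1 repression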
Target sequence (P51843 207-470 limits assumed): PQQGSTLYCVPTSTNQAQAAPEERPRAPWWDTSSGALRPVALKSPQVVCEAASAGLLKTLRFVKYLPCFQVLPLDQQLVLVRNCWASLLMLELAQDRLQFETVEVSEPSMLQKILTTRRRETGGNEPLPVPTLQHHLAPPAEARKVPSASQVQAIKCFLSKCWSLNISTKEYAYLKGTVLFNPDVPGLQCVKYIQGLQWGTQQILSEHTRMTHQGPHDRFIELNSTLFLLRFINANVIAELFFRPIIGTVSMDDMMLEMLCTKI
DAX1 inh-2 – DAX1 (NR0B1) inhibition, primary screen; HEK293T StAR-luciferase reporter, SF-1/DAX-1 repression relief; inhibition, % at 6.8 µM; 1.1% of 370,000 active; AID 652010;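 active = inhibition above the mean over all tested compounds plus 3 SD, cut at about 3.6% in these data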;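 note: higher inhibition means more luminescence from relief of DAX-1 repression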
hcDAF12 agonist – H. contortus DAF-12 activation, primary screen | activation, % at 6.8 µM | 1.4% of 370,000 active | AID 652067 | HEK293 hcDAF-12 lit1-tk-luc reporter, luminescence; 0% DMSO, 100% Δ7-dafachronic acid;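 active = activation above the mean of all tested compounds plus 3 SD, cut at about 5.5% in these data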
Of the large screens only hits and unclear results are named; the others gave an inactive call. Hits are enriched below; roughly 4.8% of the tested compounds scored in any of these assays.

N#CC1=C(N)n2c(s/c(=C\c3ccco3)c2=O)=C(C#N)C1c1ccco1 (stereo not drawn)	ssDAF12 agonist 1.6
C#CCOC(=O)C(NC(=O)c1ccccc1)=C1CCCCC1	none
CCC(=O)c1ccc(O)cc1	none
CCOc1cccc(-c2cc(C(=O)NN)[nH]n2)c1	hgDAF12 agonist 11
Cc1c(C#N)c(O)n(CCO)c(=O)c1N=Nc1ccccc1	DAX1 inh-1 4.4
CCC(CO)Nc1ncnc2c1cnn2-c1ccc(Cl)cc1 (stereo not drawn)	DAX1 inh-2 4.0
Cc1ccc(CC(=O)N2CCN(c3ccc([N+](=O)[O-])cc3)CC2)cc1	none
CC(C)S(=O)(=O)c1csc(C(=O)Nc2ccc(F)cc2)c1N	ssDAF12 agonist 1.3
COc1ccccc1OCc1nnc(SCC(=O)Nc2ccc(N3CCOCC3)cc2)n1C	DAX1 inh-1 4.8
CCOC(=O)NC(=O)C(=CNc1ccc(C)cc1)C(=O)NC(=O)OCC	hcDAF12 agonist 6.5
O=C(N/N=C/c1c[nH]c2ccc(Br)cc12)C1CC1	none
COc1ccc(Nc2nnc(SCC(=O)N3CCCC3)s2)cc1	none
O=C(Nc1ccc(OC(F)(F)F)cc1)Nc1c(-c2ccccc2)nc2ncccn12	none (no result: DAX1 inh-1)
Cc1ccc(NC(=O)Cc2cccc(OC(F)(F)F)c2)c(S(=O)(=O)N2CCOCC2)c1	none (no result: DAX1 inh-1)
CCN(C)C1CN(Cc2cn(Cc3ccc(Cl)cc3)nn2)S(=O)(=O)C1 (stereo not drawn)	none (no result: DAX1 inh-1)
C/C(CC(=O)Nc1ccc(N(C)C)cc1)=N\NC(=O)c1ccc(F)cc1	none
O=C(CCc1nc(-c2cccs2)no1)Nc1cnc2ccccc2c1	ssDAF12 agonist 1.7
CCOc1ccc(S(=O)(=O)n2c([N+](=O)[O-])cnc2C)c(C)c1C	none
O=C(NCCCc1ccccc1)c1ccccc1	none
CC(C)(C)NC(=O)C(=O)NNC(=O)c1cccc([N+](=O)[O-])c1	none
COC(=O)[C@]12C[C@H](CC(=O)N3CCN(C(=O)C4CC4)CC3)C(=O)N(Cc3cccc4ccccc34)C1=C[C@H](C1CCCC1)O[C@@H]2C	none (no result: DAX1 inh-1)
CCC(CO)NCc1cc(OC)c(OCC(=O)NCCc2ccccc2)cc1Br (stereo not drawn)	SMARCA2 activ 8.3
COc1ccc(-c2ccc3sc4ccccc4c(=O)c3c2)cn1	hgDAF12 agonist 10
Cn1nnnc1SCc1csc(Nc2ccccc2)n1	none
COC(=O)[C@]12C[C@H](CC(=O)NCC3CCCCC3)C(=O)N(Cc3ccco3)C1=C[C@H](C1CCCC1)O[C@@H]2C	none (no result: DAX1 inh-1)
CNC(=O)c1c(Br)cnn1-c1ccc(C)cc1	hgDAF12 agonist 12, DAX1 inh-2 3.7
C/C(=C\C(=O)N1CCc2ccccc21)C(=O)O	DAX1 inh-1 4.3
COc1ccc(-c2nnc(SCC(=O)Nc3ccc(Oc4ccccc4)cc3)n2Cc2ccco2)cc1	none (no result: DAX1 inh-1)
Nc1nc2c(ncn2[C@@H]2O[C@H](CNC(=O)[C@H](N)C3CCCCC3)[C@@H](O)[C@H]2O)c(=O)[nH]1	none (no result: DAX1 inh-1)
COc1ccccc1OCCNC(=O)c1cc(SC)ccc1Cl	none
C#CCNC(=O)C[C@H]1C[C@@]2(C(=O)OC)C(=C[C@H](C(C)(C)C)O[C@@H]2C)N(Cc2cccc3ccccc23)C1=O	none (no result: DAX1 inh-1)
O=C(NC1CCN(S(=O)(=O)c2cccc(F)c2)CC1)c1cccc(F)c1	none
COC(=O)Nc1nnc(/C=C/c2ccc(OC)cc2)s1	none
CC1(Cc2ccccc2C#N)C(=O)Nc2ccc(-c3ccccc3)cc21 (stereo not drawn)	none (no result: DAX1 inh-1)
CC(=O)N/C(=C\c1ccccc1)C(=O)OCC(=O)NC1CCCC1	hcDAF12 agonist 6.4
CC(C)c1ccc(C2c3[nH]c4ccccc4c3C[C@H]3C(=O)N(c4ccccc4C(=O)N4CCC(C(=O)O)CC4)C(=O)N23)cc1 (stereo partly drawn)	hcDAF12 agonist 5.8
COc1ccccc1NC(=O)NCC1(N(C)C)CCCCC1	none
Cc1ccn2c(Nc3ccc4c(c3)OCO4)c(-c3ccccn3)nc2c1	hcDAF12 agonist 6.0
COc1ccccc1OCCNC(=O)CNC(=O)c1ccc(C(C)(C)C)cc1	none
COC(=O)c1sc(NC(=O)c2ccoc2C)nc1C	none
Cc1ccc(C(=O)Nc2cccc(-c3ccc(N4CCOCC4)nn3)c2)cc1	DAX1 inh-2 4.5
CCOC(=O)c1ccc2c(c1)nc(SC/C(O)=C(\C#N)c1nc3ccccc3[nH]1)n2CC	ssDAF12 agonist 1.6
COC(=O)N/N=C\c1ccccc1OC/C=C/c1ccccc1	none
CCOC(=O)Nc1nc2ccccc2s1	hgDAF12 agonist 11
COc1ccc(NC2=Nc3ccccc3CC2)cc1	hgDAF12 agonist 11
COc1ccc(C(=O)CCNc2ccc(F)cc2)cc1	DAX1 inh-1 5.2
Cc1ccc(NC(=O)C2CCN(C(=O)c3ccc(F)cc3)CC2)nc1	none
Cn1c(NC(=O)/C=C\c2ccccc2)cc(=O)n(C)c1=O	ssDAF12 agonist 1.1, DAX1 inh-1 4.6
CCOC(=O)Cc1csc(NC(=O)CSc2nccn2C)n1	none
Cc1cc(C)nc(NC(=O)CSc2nn(-c3ccccc3)c(=S)s2)n1	DAX1 inh-1 9.1
Cc1nnc(SCC(=O)NNC(=O)c2ccc(F)cc2)n1Cc1ccccc1	ssDAF12 agonist 1.4, DAX1 inh-1 4.5
O=C(CC1Sc2ccccc2NC1=O)Nc1cccnc1 (stereo not drawn)	none
Cc1ccc(O)c(N=Cc2cccs2)c1	hcDAF12 agonist 5.8
CCC(C)C(=O)Nc1nnc(CCc2ccccc2)s1 (stereo not drawn)	none
O=c1[nH]nc(Cc2ccc(-c3ccccc3Cl)o2)c2ccccc12	ssDAF12 agonist 1.4
COC(=O)c1ccc2nc(-c3ccc(Cl)cc3)c(CC3CCCCC3)n2c1	none (no result: DAX1 inh-1)
Cn1nnnc1SCC(=O)N1CCN(C(=O)c2ccco2)CC1	DAX1 inh-1 4.3
O=C(CCCc1nc2ccccc2s1)Nc1nccs1	none
CC1(N2CCCCC2)C(=O)c2ccccc2C1=O	ssDAF12 agonist 1.0
CCc1ccc(/C=C2/C(=O)N(C)C(=S)N2CC(=O)OC)s1	none
COc1ccccc1Cc1c(C(C)(C)C)nc2cc(C)c(Br)c(C)n12	none (no result: DAX1 inh-1)
CNC(=O)c1c(Cl)cnn1-c1ccc(C)cc1	hgDAF12 agonist 12
CCOc1ccccc1-c1ccc(C(=O)NCc2ccccc2)o1	DAX1 inh-1 7.3
Fc1cccc(CSc2nc3ccncc3[nH]2)c1	DAX1 inh-2 4.4
O=C(Nc1ccnn1C1CCN(Cc2ccc(CO)o2)CC1)c1ccccc1	none

Source: PubChem (The Scripps Research Institute Molecular Screening Center)
